LMP1 NFkB inh = reduces LMP1-driven NF-kappaB luciferase signal. LMP1-induced NF-kappaB luciferase reporter cells, luminescence. inhibition, % at 12.5 µM. 350,000 compounds, 0.69% hits; in the data active = inhibition above about 41%; inconclusive = no clear call, values can overlap the other calls;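 also: 0% = neutral control wells and 100% = reference inhibitor control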
esBAF inh = inhibitors of esBAF chromatin remodeling in mouse ES cells; Bmi1-luciferase knock-in reporter, 24 h; 100% = twice the neutral-well signal; reporter increase, % at 12.5 µM; 350,000 compounds, 2% hits; in the data active = activation above about 40%; inconclusive = no clear call, values can overlap the other calls;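 also: 0% = median of the plate's neutral control wells and 100% = double that signal; a rise in the Bmi1 reporter signal indicates esBAF inhibition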
MITF TRPM1 inh = reduces MITF-dependent TRPM1 promoter luciferase signal. AID 488899. SK-MEL-5 TRPM1 promoter luciferase, 24 h. inhibition, % at 12.5 µM. 330,000 compounds, 0.83% hits;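 active = mean inhibition across replicates of 60% or more, whatever share of single replicates reaches that level; inconclusive = some that reach 60%, reason not given; inactive = mean inhibition across replicates below 60%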
Wnt bcat act = activates Wnt/beta-catenin signaling in a reporter cell assay; activator, plate reader; activation, % at 9.35 µM; 300,000 compounds, 1.2% hits; in the data active = activation above about 30%, passing the limit was not always enough; inconclusive = no clear call, values can overlap the other calls;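 also: 0% = neutral control wells and 100% = positive control wells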
MITF act = activators of MITF-driven TRPM1 promoter activity in SK-MEL-5 cells; 300,000 compounds, 0.75% hits; SK-MEL-5 TRPM1-promoter luciferase, 24 h; % of positive control, neutral wells = 0; activation, % at 12.5 µM;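 active = mean activation of at least 80% with every replicate also reaching 80%; inconclusive = mean reaches 80% but some replicate falls short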;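 also: 0% = neutral control wells and 100% = parthenolide positive control wells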
C2C12 statin = protects C2C12 myotubes from simvastatin toxicity. ATP luminescence, 48 h; scaled: DMSO 0, geranylgeraniol control 100. rescue of ATP level, % at 7.49 µM. 330,000 compounds, 0.78% hits. AID 602340;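 active = mean ATP rescue above about 67%, or every replicate alone reaching that limit, limit read from the data, passing the limit was not always enough; inconclusive = no clear call, values can overlap the other calls; inactive = mean under the limit and some replicate under it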;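 also: myotubes were challenged with 10 µM simvastatin during compound exposure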
The depositor's hits bear a star; ? = inconclusive; . = no result shown; ! = not confirmed by another sample. Sampled rows, rich in hits. Any-hit rate of the full collection: about 4%.

SMILES	LMP1 NFkB inh	esBAF inh	MITF TRPM1 inh	Wnt bcat act	MITF act	C2C12 statin
CCOC(=O)c1c(Cc2ccccc2)c[nH]c1C	-16.9	.	-43.6	0.7	46.4	.
OC(c1cccc(Cl)c1)c1nc(-c2cnc3ccccc3c2)cs1 (stereo not drawn)	.	31.2	.	-0.6	.	8.9
COc1ccc(S(=O)(=O)Nc2ccccc2C(=O)NC(C)(C)C)cc1OC	-3.3	-2.6	5.4	.	-5.3	123.3*
Cc1c(Cl)cccc1NC(=O)CCCN1C(=O)c2cccnc2C1=O	2.3	4.6	-0.6	33.8*	8.2	4.4
CO[C@@H]1CN(C)C(=O)c2cc(NC(=O)c3cc(C)on3)ccc2OC[C@@H](C)NC[C@H]1C	.	-4.4	.	.	.	-7.9
COc1ccc(-c2csc(NC(=O)CSc3nc(SC)ns3)n2)cc1	-2.2	67.3*	11.9	2.6	-9.5	-3.8
CCOc1ccc(N(CC(=O)Nc2ccccc2)S(C)(=O)=O)cc1	-2.2	.	-4.3	.	2.6	.
Cc1ccc(C2=CSC3=NNC4(CCCCC4)NN23)cc1	-51.7	65.8*	-57.5	-0.1	58.7	25.1
C/C(=N\NC(=O)c1cc2c(s1)CCC(C)C2)c1ccc[nH]1 (stereo not drawn)	-11.4	28.1	-102.8	?	104.4*	-0.4
c1ccc(NNC2=NCCS2)cc1	-0.9	-7.3	-4.5	1.1	2.6	2.3
C[C@@H]1CCCCO[C@H](CN(C)CC2CC2)[C@H](C)CN([C@@H](C)CO)C(=O)c2cc(NS(=O)(=O)c3ccc(F)cc3)ccc2O1	.	-3.3	.	.	.	.
CCn1nc(C)c(/C=N/NC(=O)c2c[nH]c3ccccc23)c1C	-15.8	.	-40.2	-0.3	34.8	.
COc1ccc(C(=O)/C=C(\C)Nc2ccc3c(c2)OCO3)cc1	-20.6	61.7*	-58.5	?	.	0.9
CCCCCCCn1c2c(c(=N)c3ccccc31)CCC2	21.3	.	85.8*	-5.5	-85.5	.
CCCOC(=O)C1C2C=CC3(CN(c4ccc(Cl)c(F)c4)C(=O)C13)O2 (stereo not drawn)	1.7	-3.7	-10.7	-1.2	11.3	9.4
CCc1nnc(NS(=O)(=O)c2ccc(NC(=O)c3cccc(Cl)c3)cc2)s1	-43.1	-12.1	-112.2	-1.4	109.5*	3.9
CN(C)CCNC(=O)COc1ccc(C23CC4CC(CC(C4)C2)C3)cc1	-3.5	.	69.5*	-2.6	-69.8	.
O=C(CSCc1ccc(Cl)cc1)N/N=C/c1c(Cl)cccc1Cl	4.7	.	-1.6	0.0	5.1	.
Cc1ccc(C(=O)Nc2ccccc2C(=O)NC(C(=O)O)C(C)C)cc1 (stereo not drawn)	-8.9	31.2*!	-23.5	5.2	24.9	64.4
CC(C)N(CCO)C(=O)CCc1nnc(CCCc2ccccc2)o1	-2.5	.	-0.5	22.3	-1.0	.
OC(CSc1c(Cl)cccc1Cl)CN1CCN(c2ccccc2F)CC1 (stereo not drawn)	-2.9	-5.1	-8.5	-3.1	7.9	171.6*
O=[N+]([O-])c1ccc(COc2ccc(CN3CCCC3)cc2)cc1	-6.2	24.3	-105.6	9.6	100.5*	1.2
O=C(C1CCC1)N1CCCCN2[C@@H](CO)[C@@H](c3ccc(C#CC4(O)CCCC4)cc3)[C@@H]2C1	.	9.1	.	.	.	-21.6
Brc1ccc(Cn2c(-c3cncs3)nc3ccccc32)cc1	-9.2	32.7	-52.6	.	.	2.5
Nc1cc(Cl)ccc1C(=O)OCC(=O)N1CCCC1	1.7	29.3	-45.7	-0.8	47.3	5.9
SMILES	LMP1 NFkB inh	esBAF inh	MITF TRPM1 inh	Wnt bcat act	MITF act	C2C12 statin
COc1ccc(S(=O)(=O)N2CCCC2CNC(=O)C(=O)Nc2ccc(C)cc2)cc1 (stereo not drawn)	-0.9	.	-2.2	-0.4	5.3	.
COc1cc(C)c(Cl)cc1S(=O)(=O)NCCN1CCOCC1	5.2	-2.8	-13.3	.	10.7	123.3*
NC(c1ccc(F)c(F)c1)c1nc(-c2ccc3ccccc3c2)cs1 (stereo not drawn)	.	24.7	.	0.1	.	10.0
Cc1ccc(CN(C)C(=O)c2ccc(S(=O)(=O)N3CCCCCC3)cc2)o1	0.0	-2.4	-10.9	35.6*	13.0	6.4
N#C/C(=C\c1cccc(Oc2ccccc2)c1)C(=O)N1CCOCC1	3.3	-6.2	-3.7	0.1	6.9	-0.2
CC(=O)NC1C(OCc2ccccc2)OC(CO)C(OC(C)=O)C1OC(C)=O (stereo not drawn)	-4.8	.	6.6	36.0*	-5.4	.
CCCCCC(=O)N1CCN(c2ccc(C(C)=O)cc2F)CC1	76.5*	-0.8	6.5	-3.4	-2.1	-1.1
C[C@H](CO)N1C[C@H](C)[C@H](CN(C)Cc2ccncc2)OCc2cnnn2CCCC1=O	.	-5.7	.	.	.	6.9
Cc1ccc(OCC(O)Cn2c(=N)n(Cc3ccccc3)c3ccccc32)cc1 (stereo not drawn)	-3.3	-12.0	38.6	.	-37.4	-21.4
CCCCCCN1Cc2ccccc2C1	8.6	6.2	-16.7	-1.2	14.4	106.1*
Cc1ccc(NC(=O)c2onc(C)c2Cl)cc1	-26.2	2.2	-22.2	0.7	22.5	-14.4
O=C(Nc1ccc(Cl)cc1F)C1CC(=O)N(Cc2ccco2)C1 (stereo not drawn)	0.0	1.7	-5.7	0.2	3.7	0.2
O=C(O)c1ccc(N/C(=N\S(=O)(=O)c2ccc(Cl)cc2)c2ccccc2)cc1	-2.9	0.5	2.1	3.2	-6.5	16.2
COc1ccc(NC(=O)Nc2ccc3oc(C)nc3c2)cc1	1.7	.	-42.1	39.8*	44.0	.
Cc1ccc(-c2nc3[nH]c(=O)cc(NC(=O)C(C)C)n3n2)cc1	2.1	-5.9	3.5	6.6	-2.9	14.7
CCOC(=O)/C(=N/Nc1ccccc1)N1CCCc2ccccc21	-2.9	-1.8	2.2	.	-2.9	5.8
O=C(COc1ccc(Cl)cc1Br)Nc1ccncc1	8.4	79.4*	-69.7	11.0	70.7	1.6
CCOc1ccc(/C=C/[N+](=O)[O-])c2ccccc12	74.7*	-21.9	84.4*	.	.	-2.9
Cc1ccc(-n2c(O)c(C=NCc3ccccn3)c3ccccc3c2=O)cc1	-0.7	-3.5	-3.2	60.7*	4.6	-3.6
Cc1cc(C(=O)N/N=C/c2ccc([N+](=O)[O-])s2)c2ccccc2n1	-10.5	-1.4	59.5	-3.7	-57.8	20.8
C[C@@H]1CCCCO[C@H](CN(C)Cc2ccc(C(F)(F)F)cc2)[C@H](C)CN([C@H](C)CO)C(=O)c2cc(NC(=O)Cc3ccccc3)ccc2O1	.	-1.1	.	.	.	133.7*
CC(=O)c1c(C)[nH]c(C(=O)Nc2ccc(C)c(S(=O)(=O)N(C)C)c2)c1C	-19.5	31.7	-101.2	9.9	93.4*	1.3
COc1cc(OC)cc(-c2nc(-c3ccccc3)no2)c1	-52.3	48.4*	-39.5	-1.9	45.0	-8.2
Cc1nnc(N/N=C/c2ccc([N+](=O)[O-])cc2)n1N	1.4	-4.9	8.1	1.0	-6.6	9.1
C[C@@H]1CN([C@@H](C)CO)C(=O)c2cccc(NC(=O)c3ccncc3)c2O[C@@H]1CN(C)Cc1ccc(C(F)(F)F)cc1	.	0.4	.	.	.	-0.8
Cc1ccsc1C(=O)OCC(=O)c1ccc[nH]1	-27.2	48.5*	-100.2	37.9*	109.4*	-4.0
c1ccc(-c2nc3nc4ccccc4nc3n2Cc2ccco2)cc1	-16.9	.	-32.8	44.0*	34.1	.
Cc1ccc(C2=NS(=O)(=O)N(C)C(C(=O)NCc3ccco3)=C2)cc1	0.5	3.4	.	-2.0	.	-7.9

High-throughput results from PubChem BioAssay.
